Assay results: PubChem BioAssay (Tox21)
Values joined by “and” are separate entries in the source; they are usually repeats but may differ in a detail not shown here. Equal values may be shown once. More than one record can exist for a structure, and the calls need not agree. Active and inactive are the calls of the source. Unless noted, calls come from the whole dose curve; as a rule, active = well fitted curve in the direction sought with a large enough effect in the repeat runs; inconclusive = weak or mixed curves; inactive = no such curve, though single readings can be large; an effect the other way counts as inactive or inconclusive.

What was measured:
[1] = qHTS assay to identify small molecule antagonists of the glucocorticoid receptor (GR) signaling pathway - cell viability counter screen (AID 720693); note: nearly all actives have a fitted effect of over 55% in size; note: potency is the fitted concentration of half-maximal effect
[2] = qHTS assay for identifying genotoxic compounds that show differential cytotoxicity against isogenic chicken DT40 cell lines with known DNA damage response pathways - wild type cell line (AID 743012); note: nearly all actives have a fitted effect of over 60% in size; note: potency is the fitted concentration of half-maximal effect
Procedure, shortened: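 Endpoint: CellTiter-Glo luminescence, 30 min RT. Cells: wild type DT40, 300/well. Exposure: compounds in DMSO, 40 h, 37 C/5% CO2, after ~0.5 h pre-incubation.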

[3] = qHTS assay for identifying genotoxic compounds that show differential cytotoxicity against isogenic chicken DT40 cell lines with known DNA damage response pathways - Rev3 mutant cell line (AID 743014); note: nearly all actives have a fitted effect of over 55% in size; note: potency is the fitted concentration of half-maximal effect
[4] = qHTS assay for identifying genotoxic compounds that show differential cytotoxicity against isogenic chicken DT40 cell lines with known DNA damage response pathways - Rad54/Ku70 mutant cell line (AID 743015); note: nearly all actives have a fitted effect of over 60% in size; note: potency is the fitted concentration of half-maximal effect
[5] = qHTS assay to identify small molecule antagonists of the androgen receptor (AR) signaling pathway - cell viability counter screen (AID 743033; note: nearly all actives have a fitted effect of over 45% in size; note: potency is the fitted concentration of half-maximal effect)
[6] = qHTS assay to identify small molecule antagonists of the androgen receptor (AR) signaling pathway using the MDA cell line - cell viability counter screen (AID 743041; note: nearly all actives have a fitted effect of over 45% in size; note: potency is the fitted concentration of half-maximal effect)
Procedure, shortened: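 Cytotoxicity counter screen: MDA-kb2 AR-luc cells, compound + R1881, 16 h, 37C, 0% CO2; CellTiter-Fluor added at 15.5 h, fluorescence read after 30 min.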

[7] = qHTS assay to identify small molecule antagonists of the thyroid receptor (TR) signaling pathway - cell viability counter screen (AID 743064); note: nearly all actives have a fitted effect of over 50% in size; note: potency is the fitted concentration of half-maximal effect
Procedure, shortened: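 Counter screen for cytotoxicity: compound plus T3 (1 nM final) on GH3.TRE-Luc cells, 23.5 h at 37 °C, then fluorescence viability readout with CellTiter-Fluor.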

[8] = qHTS assay to identify small molecule antagonists of the thyroid receptor (TR) signaling pathway (AID 743065); note: nearly all actives have a fitted effect of over 55% in size; note: potency is the fitted concentration of half-maximal effect
Procedure, shortened: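 GH3.TRE-Luc rat pituitary cells (two TREs driving luciferase) were dosed with compound, then stimulated with 1 nM T3 (final) for 23.5 h at 37 C. ONE-Glo luminescence was the read-out, with CellTiter-Fluor fluorescence as the cytotoxicity counter-screen.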

[9] = test system: thyroid hormone receptor (rat, GH3 cells); experiment: qHTS assay to identify small molecule agonists of the thyroid receptor (TR) signaling pathway (AID 743066; calls by dose curve)
[10] = target: Estrogen receptor (Homo sapiens) (UniProt P03372); experiment: qHTS assay to identify small molecule antagonists of the estrogen receptor alpha (ER-alpha) signaling pathway (AID 743069; active = well fitted curve in the direction sought with a large enough effect in the signal ratio in the repeat runs, not every such curve was filed as active; inconclusive = weak or mixed curves, or effect the other way; inactive = no such curve, though single readings can be large or run the other way; the % refers to the signal ratio; note: potency is the fitted concentration of half-maximal effect)
Chain of Estrogen receptor (Homo sapiens) (P03372 whole entry, looked up): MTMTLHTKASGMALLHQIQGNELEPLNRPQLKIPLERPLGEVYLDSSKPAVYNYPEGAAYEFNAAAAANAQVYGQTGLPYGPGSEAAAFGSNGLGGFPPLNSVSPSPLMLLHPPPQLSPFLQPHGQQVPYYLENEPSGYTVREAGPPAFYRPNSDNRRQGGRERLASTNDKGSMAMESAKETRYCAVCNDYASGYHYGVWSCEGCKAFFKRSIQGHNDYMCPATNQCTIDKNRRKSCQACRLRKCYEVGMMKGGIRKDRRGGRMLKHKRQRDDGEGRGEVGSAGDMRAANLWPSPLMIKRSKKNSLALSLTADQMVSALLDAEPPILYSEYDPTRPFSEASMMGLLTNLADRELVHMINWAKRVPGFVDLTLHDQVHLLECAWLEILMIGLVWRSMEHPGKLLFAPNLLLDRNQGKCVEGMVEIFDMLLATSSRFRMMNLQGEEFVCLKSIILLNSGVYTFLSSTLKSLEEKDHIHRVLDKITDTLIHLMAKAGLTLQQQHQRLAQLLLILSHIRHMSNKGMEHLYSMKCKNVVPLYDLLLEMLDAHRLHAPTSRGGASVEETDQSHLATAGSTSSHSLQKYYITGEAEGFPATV
Procedure, shortened: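 Beta-lactamase FRET fluorescence is read after 2 hr at room temperature with LiveBLAzer B/G substrate. Before that, ER-alpha-bla HEK293 cells sit 4 hr after plating, then receive compound plus 17beta-estradiol and incubate 18 hr at 37C.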

[11] = qHTS assay to identify small molecule antagonists of the estrogen receptor alpha (ER-alpha) signaling pathway - cell viability counter screen (AID 743074; calls by dose curve;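 note: HEK293 cells carrying ER-alpha-UAS-bla reporter stimulated with 17beta-estradiol; nearly all actives have a fitted effect of over 45% in size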)
[12] = target: Estrogen receptor (Homo sapiens) (UniProt P03372); experiment: qHTS assay to identify small molecule agonists of the estrogen receptor alpha (ER-alpha) signaling pathway (AID 743075; calls by dose curve;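 note: HEK293 GripTite cells with ER-alpha and UAS-driven beta-lactamase reporter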; note: potency is the fitted concentration of half-maximal effect)
[13] = target: Estrogen receptor (Homo sapiens) (UniProt P03372); experiment: qHTS assay to identify small molecule agonists of the estrogen receptor alpha (ER-alpha) signaling pathway using the BG1 cell line (AID 743079); settings: BG1Luc4E2 cells, ERE-luciferase agonist, 22 h; activation: at 70.3 µM (top of the series) unless noted; note: nearly all actives have a fitted effect of over 20% in size
[14] = qHTS assay to identify small molecule antagonists of the estrogen receptor alpha (ER-alpha) signaling pathway using the BG1 cell line (AID 743080; calls by dose curve;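 note: BG1 cells stimulated with 17beta-estradiol alongside compound; nearly all actives have a fitted effect of over 25% in size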)
Procedure, shortened: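 Seeding, 24 h rest, compound transfer from DMSO, 17beta-estradiol addition, 21.5 h incubation, CellTiter-Fluor (30 min, 37 C), then ONE-Glo (30 min, room temperature): this sequence was run on BG1-Luc-4E2 reporter cells.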

[15] = qHTS assay to identify small molecule antagonists of the estrogen receptor alpha (ER-alpha) signaling pathway using the BG1 cell line - cell viability counter screen (AID 743081);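 note: compound given together with 17beta-estradiol as the ER stimulus; nearly all actives have a fitted effect of over 45% in size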; note: potency is the fitted concentration of half-maximal effect
Aromatase (Homo sapiens) = Aromatase (Homo sapiens) (UniProt P11511); experiment: qHTS assay to identify aromatase inhibitors (AID 743083); note: nearly all actives have a fitted effect of over 55% in size; note: potency is the fitted concentration of half-maximal effect
Chain of Aromatase (Homo sapiens) (P11511 whole entry, looked up): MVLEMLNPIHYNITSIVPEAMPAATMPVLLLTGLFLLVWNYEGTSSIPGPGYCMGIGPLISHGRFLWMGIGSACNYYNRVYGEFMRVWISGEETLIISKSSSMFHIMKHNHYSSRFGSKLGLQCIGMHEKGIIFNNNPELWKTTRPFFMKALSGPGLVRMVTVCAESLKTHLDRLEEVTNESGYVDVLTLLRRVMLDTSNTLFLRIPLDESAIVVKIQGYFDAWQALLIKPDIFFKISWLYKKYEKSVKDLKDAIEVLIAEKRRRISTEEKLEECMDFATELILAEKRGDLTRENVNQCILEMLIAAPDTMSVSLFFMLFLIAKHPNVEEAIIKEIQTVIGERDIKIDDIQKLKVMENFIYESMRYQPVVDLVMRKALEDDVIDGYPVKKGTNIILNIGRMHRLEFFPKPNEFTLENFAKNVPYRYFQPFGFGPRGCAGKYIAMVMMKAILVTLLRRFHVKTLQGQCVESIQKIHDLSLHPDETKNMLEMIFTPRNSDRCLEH

[16] = target: Androgen receptor (Homo sapiens) (UniProt P10275); experiment: qHTS assay to identify small molecule antagonists of the androgen receptor (AR) signaling pathway (AID 743035; active = well fitted inhibition curve with a large enough effect in the signal ratio in the repeat runs, not every such curve was filed as active; inconclusive = weak or mixed curves, or effect the other way; inactive = no such curve, though single readings can be large or run the other way; the % refers to the signal ratio)
Chain of Androgen receptor (Homo sapiens) (P10275 whole entry, looked up): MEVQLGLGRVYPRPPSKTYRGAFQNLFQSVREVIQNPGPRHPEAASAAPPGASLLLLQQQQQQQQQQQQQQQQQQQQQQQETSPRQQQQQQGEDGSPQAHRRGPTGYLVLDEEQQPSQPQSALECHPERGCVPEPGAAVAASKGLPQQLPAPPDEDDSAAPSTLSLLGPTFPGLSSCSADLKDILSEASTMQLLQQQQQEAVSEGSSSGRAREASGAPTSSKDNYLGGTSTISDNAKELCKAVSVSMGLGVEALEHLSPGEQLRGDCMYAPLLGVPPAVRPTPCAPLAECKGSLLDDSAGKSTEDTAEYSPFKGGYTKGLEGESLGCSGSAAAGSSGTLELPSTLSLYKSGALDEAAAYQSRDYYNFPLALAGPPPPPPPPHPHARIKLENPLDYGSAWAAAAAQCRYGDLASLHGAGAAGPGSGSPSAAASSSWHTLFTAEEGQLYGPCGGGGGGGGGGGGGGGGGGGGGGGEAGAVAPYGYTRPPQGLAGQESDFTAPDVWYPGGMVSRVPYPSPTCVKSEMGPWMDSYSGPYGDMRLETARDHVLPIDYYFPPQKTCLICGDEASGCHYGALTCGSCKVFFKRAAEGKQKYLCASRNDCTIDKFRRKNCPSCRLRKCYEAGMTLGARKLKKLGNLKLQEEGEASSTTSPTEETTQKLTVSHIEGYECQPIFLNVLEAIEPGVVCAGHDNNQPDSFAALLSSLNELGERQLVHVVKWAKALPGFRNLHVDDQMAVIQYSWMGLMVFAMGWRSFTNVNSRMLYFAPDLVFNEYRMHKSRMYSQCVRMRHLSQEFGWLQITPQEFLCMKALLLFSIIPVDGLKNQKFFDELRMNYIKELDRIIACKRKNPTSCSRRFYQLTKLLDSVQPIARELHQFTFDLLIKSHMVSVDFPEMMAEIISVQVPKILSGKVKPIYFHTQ
Procedure, shortened: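 R1881 agonist challenge of a HEK293 UAS-beta-lactamase AR reporter line in the presence of compound (16 h, 37C); signal taken as FRET fluorescence after 2 h with LiveBLAzer B/G substrate at room temperature.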

[17] = target: Androgen receptor (Homo sapiens) (UniProt P10275); experiment: qHTS assay to identify small molecule agonists of the androgen receptor (AR) signaling pathway (AID 743036; active = well fitted activation curve with a large enough effect in the signal ratio in the repeat runs, with a control signal flat, not every such curve was filed as active; inconclusive = weak or mixed curves, or effect the other way; inactive = no such curve, though single readings can be large or run the other way; the % refers to the signal ratio)
Procedure, shortened: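 In this Tox21 qHTS, 2,000 HEK293 AR-bla cells per well were incubated with compounds for 16 h at 37C and 5% CO2. Fluorescence intensity was recorded 2 h after adding LiveBLAzer B/G FRET substrate at room temperature.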

[18] = target: Androgen receptor (Homo sapiens) (UniProt P10275); experiment: qHTS assay to identify small molecule agonists of the androgen receptor (AR) signaling pathway using the MDA cell line (AID 743040; note: nearly all actives have a fitted effect of over 20% in size); settings: MDA-kb2 AR-luc cells, MMTV luciferase, 16 h, stronger effect = higher value
Procedure, shortened: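 Luciferase read-out, ONE-Glo, 30 min RT. Cells: MDA-kb2 AR-luc, MMTV promoter with AR and GR response elements. Compound exposure 16 h, 37C, 0% CO2, after 5 h pre-incubation. qHTS agonist mode.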

[19] = target: Androgen receptor (Homo sapiens) (UniProt P10275); experiment: qHTS assay to identify small molecule antagonists of the androgen receptor (AR) signaling pathway using the MDA cell line (AID 743042; note: nearly all actives have a fitted effect of over 55% in size)
Procedure, shortened: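 MDA-kb2 breast carcinoma cells carrying MMTV-luciferase (AR/GR responsive) were co-treated with compounds and the agonist R1881 for 16 h at 37C. Inhibition read as ONE-Glo luminescence; CellTiter-Fluor fluorescence measured in parallel for cytotoxicity.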
% is set by controls: 0 for no effect and ±100 for the full control effect.

CCOP(=S)(OCC)SCSC(C)(C)C
inactive: Potency [1] | Potency [2] | Potency [3] | Potency [4] | Potency [5] | Potency [6] | Potency [7] | Potency [8] | Potency [9] | Potency [10] | Potency [11] | Potency [12] | Potency [13] | Potency [14] | Potency [15] | Potency (Aromatase (Homo sapiens))

CCOS(=O)(=O)OCC
inactive and 54.5 µM (active): Potency [3]
inactive: Potency [1] | Potency [2] | Potency [4] | Potency [5] | Potency [6] | Potency [7] | Potency [8] | Potency [9] | Potency [10] | Potency [11] | Potency [12] | Potency [13] | Potency [14] | Potency [15] | Potency (Aromatase (Homo sapiens))

C=CC(Cl)CCl (stereo not drawn)
inactive: Potency [1] | Potency [2] | Potency [3] | Potency [4] | Potency [5] | Potency [16] | Potency [17] | activity change ([18]; at 95 µM (top of the series)) -0.5% and 0.488% | Potency [6] | Potency [19] | Potency [7] | Potency [8] | Potency [9] | Potency [11] | Potency [15] | Potency (Aromatase (Homo sapiens))

CCCCOCCOC(C)=O
inactive: Potency [1] | Potency [2] | Potency [3] | Potency [4] | Potency [5] | Potency [6] | Potency [7] | Potency [8] | Potency [9] | Potency [10] | Potency [11] | Potency [12] | Potency [13] | Potency [14] | Potency [15] | Potency (Aromatase (Homo sapiens))

CCOP(=S)(OCC)SCn1c(=O)oc2cc(Cl)ccc21
active: Potency [2] 27.3 µM | Potency [3] 32.9 µM and 27.3 µM | Potency [4] 46.4 µM and 30.6 µM | Potency [8] 68.6 µM | Potency (Aromatase (Homo sapiens)) 65.6 µM
inactive: Potency [1] | Potency [5] | Potency [6] | Potency [7] | Potency [9] | Potency [10] | Potency [11] | Potency [12] | Potency [13] | Potency [14] | Potency [15]

CC(C)(c1ccc(OCC2CO2)cc1)c1ccc(OCC2CO2)cc1 (stereo not drawn)
inactive: Potency [1] | Potency [5] | Potency [16] | Potency [17] | activity change ([18]; at 70.3 µM (top of the series)) -0.897% | activity change ([18]; at 95 µM (top of the series)) -0.522% | Potency [6] | Potency [19] | Potency [9] | Potency [10] | Potency [11] | Potency [12] | Potency [13] | Potency [14] | Potency [15] | Potency (Aromatase (Homo sapiens))
active: Potency [2] 24.3 µM | Potency [3] 2.47 µM and 3.06 µM | Potency [4] 55.2 µM and 27.3 µM | Potency [8] 55.2 µM and 54.5 µM

O=NN1CCOCC1
inactive: Potency [1] | Potency [2] | Potency [3] | Potency [4] | Potency [5] | Potency [6] | Potency [7] | Potency [8] | Potency [9] | Potency [10] | Potency [11] | Potency [12] | Potency [13] | Potency [14] | Potency [15] | Potency (Aromatase (Homo sapiens))

O=C1CCCO1
inactive: Potency [1] | Potency [2] | Potency [3] | Potency [4] | Potency [5] | Potency [16] | Potency [17] | activity change ([18]; at 70.3 µM (top of the series)) -2.47% and -0.181% | Potency [6] | Potency [19] | Potency [7] | Potency [8] | Potency [9] | Potency [11] | Potency [15] | Potency (Aromatase (Homo sapiens))

CC[n+]1c(-c2ccccc2)c2cc(N)ccc2c2ccc(N)cc21
active: Potency [1] 16.9 µM and 19 µM and 13.7 µM | Potency [2] 211 nM and 531 nM and 171 nM | Potency [3] 376 nM and 841 nM and 96.4 nM | Potency [4] 298 nM and 750 nM and 85.9 nM | Potency [5] 12 µM and 4.88 µM | Potency [6] 13.3 µM and 26.6 µM and 30.5 µM | Potency [8] 23.7 µM and 27.2 µM | Potency [10] 26.8 µM [inconclusive] and 30.8 µM [inconclusive] | Potency [12] 4.25 µM [inconclusive] and 19 µM [inconclusive] and 5.47 µM [inconclusive] | Potency [15] 54.2 µM | Potency (Aromatase (Homo sapiens)) 18.8 µM and 26.6 µM and 12.1 µM
inactive and 54.2 µM (active): Potency [7]
inactive: Potency [9] | Potency [11] | Potency [13] | Potency [14]

C=C(C)C#N
inactive: Potency [1] | Potency [2] | Potency [3] | Potency [4] | Potency [5] | Potency [6] | Potency [7] | Potency [8] | Potency [9] | Potency [10] | Potency [11] | Potency [12] | Potency [13] | Potency [14] | Potency [15] | Potency (Aromatase (Homo sapiens))

N#Cc1cccnc1
inactive: Potency [1] | Potency [2] | Potency [3] | Potency [4] | Potency [5] | Potency [6] | Potency [7] | Potency [8] | Potency [9] | Potency [10] | Potency [11] | Potency [12] | Potency [13] | Potency [14] | Potency [15] | Potency (Aromatase (Homo sapiens))

COP(=S)(OC)SCn1nnc2ccccc2c1=O
inactive: Potency [1] | Potency [5] | Potency [16] | Potency [17] | activity change ([18]; at 70.3 µM (top of the series)) -2.47% and -4.42% | Potency [6] | Potency [7] | Potency [9] | Potency [10] | Potency [11] | Potency [12] | Potency [13] | Potency [14] | Potency [15]
active: Potency [2] 43.3 µM | Potency [3] 60 µM and 61.1 µM | Potency [4] 60 µM and 61.1 µM | Potency (Aromatase (Homo sapiens)) 54.5 µM
